The results in this text go back to PubChem BioAssay AID504850 (National Center for Advancing Translational Sciences (NCATS), 2011).

Hit rate of the full screen: of about 2,300 compounds, about 1,200 (52%) were called active. Not shown: some 34% with an inconclusive outcome. The call rests on the fitted dose curve; in most records, active means well fitted inhibition curve with a large enough effect; inconclusive means small, poorly fitted or top-dose-only effect, or effect the other way; inactive means no such curve, though single readings can be large or run the other way. The set was probably picked from earlier hits. This is one part of the list.
Potency means the concentration at half of the fitted maximal effect.

A short description of this test: Confirmation screen for delayed death inhibitors of the malarial parasite plastid, 48 hour incubation. Further: nearly all actives have a fitted effect of over 65% in size. Particulars: P. falciparum-infected erythrocytes, luciferase growth; series mostly up to 28.7 µM. An outline of the steps: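 Single-generation (48 h, 37 C) exposure of integrated firefly luciferase-reporter P. falciparum in red cells, 0.1% parasitemia at 2% hematocrit, Albumax-supplemented RPMI. Falling luciferase signal marks parasite growth inhibition.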
Regarding `O=C(N/N=C(\CC(=O)c1cccs1)C(F)(F)F)c1ccncc1`, the Potency entry is “inactive”. Then `COc1cccc2sc(Nc3nnc(-c4ccccc4Cl)o3)nc12`, with 12.6 µM (active); and `Cc1ccn2c(NC3CCCC3)c(-c3ccccn3)nc2c1`, with 7.08 µM (active). `Cn1c(Cc2cccc3ccccc23)nnc1SCc1ccc([N+](=O)[O-])cc1`: the Potency was 14.1 µM (active). The result for `Cc1c(NC(=S)NC(=O)C(C)(C)C)c(=O)n(-c2ccccc2)n1C` reads “inactive”; that for `COc1ccccc1-c1cc(C(=O)N/N=C/c2ccc(C)o2)c2ccccc2n1`, “inactive”. Consider `CC(C)(C)OC(=O)[C@H]1[C@H](c2ccc([N+](=O)[O-])cc2)C2(C(=O)c3ccccc3C2=O)C2c3ccccc3C=NN21` (stereo partly drawn), for which the Potency is 4.47 µM (active). Regarding `COc1ccc(CCNC(=O)c2cc3c(=O)n4cccc(C)c4nc3n(Cc3ccco3)c2=N)cc1OC`, the Potency is 12.6 µM (active). In the case of `NC(=O)CC(NC(=O)Cc1ccc(Br)cc1)c1ccc(NC2CC3CCC2C3)c([N+](=O)[O-])c1` (stereo not drawn), the Potency was 15.8 µM (active). Turning to `COc1ccccc1-n1c(SCC(=O)Nc2cc(C)on2)nc2c([nH]c3ccccc32)c1=O`, the Potency was 8.91 µM (active). The result for `c1ccc(Cn2nnc3c(N4CCCCCC4)ncnc32)cc1` reads 14.1 µM (active). Regarding `O=C(C[C@H]1C(=O)N(Cc2ccccc2)C[C@@H]1Cc1ccccc1)Nc1ccccc1`, the Potency is 11.2 µM (active).

For `CCC(=O)N1CCc2cc(S(=O)(=O)N3CCN(c4cc(Cl)ccc4C)CC3)ccc21`, the Potency result was “inactive”.

As for `Oc1ccc(Cl)cc1CNc1cnc2ccccc2c1`, the Potency was 12.6 µM (active). For the compound `CCC(C)(C)NC(=O)C(c1cccc(OC)c1OC)N(CC(C)C)C(=O)CCC(=O)Nc1cc(C)on1` (stereo not drawn), the Potency was 10 µM (active). Regarding `CC(=O)Nc1ccc(Nc2nnc(-c3ccc(C)c(S(=O)(=O)NCC4CCCO4)c3)c3ccccc23)cc1` (stereo not drawn), the Potency result was “inactive”. As for `CC(=O)Nc1cccc(C(=O)/C=C/c2ccc(Br)cc2)c1`, the Potency is 14.1 µM (active).

For the compound `CCC(=O)NCCc1cc2ccc(C)cc2[nH]c1=O`, the Potency entry is “inactive”.

Regarding `Cc1cccc(N2CCN(C(=O)C3CCN(c4ncnc5c4nc4n5CCCCC4)CC3)CC2)c1C`, the Potency was 14.1 µM (active). Regarding `CC(C)(C)c1cc(C(=O)NNc2cccc(Cl)c2)n(Cc2ccccc2)n1`, the Potency was 12.6 µM (active). Regarding `O=C(Nc1ccccc1O)c1ccc([N+](=O)[O-])cc1`, the Potency is 15.8 µM (active). `CN1CCN(c2ncnc3c2c(-c2ccccc2)cn3-c2ccc(F)cc2)CC1`: the Potency was 11.2 µM (active). Then `OC1C2(Cc3ccccc3)CN3CCN(C2)CC1(Cc1ccccc1)C3` (stereo not drawn), with 2 µM (active). For the compound `COc1cc(/C=C2\COC/C(=C\c3cc(OC)c(OC)c(OC)c3)C2=O)cc(OC)c1OC`, the Potency was 2.82 µM (active). Take `COc1cccc(C2=CC(=O)C[C@H](c3ccc(F)cc3)C2)c1OC`: the Potency entry is “inactive”. As for `CCn1c(=O)c(CCC(=O)N2CCOCC2)c(C)c2c(C)nn(-c3ccccc3)c21`, the Potency was 14.1 µM (active).

For the compound `CCCOc1ccccc1/C=C1\SC(N2CCCCC2)=NC1=O`, the Potency is 11.2 µM (active). For `O=C(NC1CCCC1)C1CC(=O)N(CCc2ccccc2)C1` (stereo not drawn), the Potency result is “inactive”. In the case of `CCC1CN(C(=O)N2CCC(C(=O)NCc3cccc(OC)c3OC)CC2)c2cc(C)ccc2O1` (stereo not drawn), the Potency was 12.6 µM (active).

Regarding `Cc1ccc(CN2CCCCC2C(=O)Nc2ccc(Oc3cccnc3)cc2)o1` (stereo not drawn), the Potency is 11.2 µM (active). As for `Cc1ccc2cc3cc(C(=O)NCCCN4CCCC4=O)oc3nc2c1`, the Potency was 3.16 µM (active). For the compound `CC1CN(C(=O)N2c3ccccc3Sc3ccccc32)CC(C)O1` (stereo not drawn), the Potency was 14.1 µM (active). For `Cc1cc(C)cc(NC(=O)c2cccnc2)c1`, the Potency entry was “inactive”.

Regarding `COc1cc(/C=C2\CC(C(C)(C)C)C/C(=C\c3cc(OC)c(OC)c(OC)c3)C2=O)cc(OC)c1OC` (stereo not drawn), the Potency was 5.01 µM (active). The result for `Cc1cc(C(C)(C)C)cc(C)c1CCNC(=O)c1ccc[n+]([O-])c1` reads 14.1 µM (active). For the compound `COc1ccc(OC)c(CNC(=O)c2ccc(C)c(NC(=O)C3=C(C)OCCS3)c2)c1`, the Potency was 12.6 µM (active).

For the compound `CC1CCCN(Cc2c(O)ccc3c(=O)c(-c4nc5ccccc5s4)c(N)oc23)C1` (stereo not drawn), the Potency was 0.316 µM (active). In the case of `C=CCNC(=O)c1onc(CSc2ccccc2CC)c1C(=O)O`, the Potency result is “inactive”.

In the case of `CCC(C)[C@H](NC(=O)NCCCOC(C)C)C(=O)OC` (stereo partly drawn), the Potency result was “inactive”. On to `Cc1nn(C(C)C(=O)Nc2ccccc2Cl)c(=O)c2nn(-c3ccccc3)c(C)c12` (stereo not drawn), for which the Potency was 14.1 µM (active). In the case of `Cc1cc(C)n(Cc2ccc(C(=O)N/N=C/c3ccc(-c4ccc([N+](=O)[O-])cc4)o3)o2)n1`, the Potency is 8.91 µM (active). Take `O=C1C(=O)c2ccccc2C(O)=C1C1CCC(c2ccc(Cl)cc2)CC1` (stereo not drawn): the Potency was 0.02 µM (active). For `Cc1onc(-c2c(F)cccc2Cl)c1C(=O)N1CCCCC1`, the Potency entry is “inactive”. For the compound `CCCSCCCNC(=O)c1ccccc1NC(=O)C1=CSCCO1`, the Potency is 12.6 µM (active). Then `O=C(COc1ccc(Cl)cc1)Nc1cc(S(=O)(=O)N2CCCCC2)ccc1N1CCCCC1`, with 5.62 µM (active); and `COc1ccc(C)cc1N(CC(=O)Nc1ccc(S(=O)(=O)N2CCCC2)cc1)S(C)(=O)=O`, with 15.8 µM (active). For `COc1ccc2c(c1OC)C(=O)OC2Nc1nc(-c2ccccc2)cs1` (stereo not drawn), the Potency is 10 µM (active).

With `CCCCCCCCC[n+]1cccc2c3ccccc3ccc21`, the Potency was 0.398 µM (active). On to `CCOC(=O)c1c(C)nc(C)c(C(=O)OCC)c1-c1ccc(Br)cc1`, for which the Potency was 12.6 µM (active).

As for `CC(C)NC(=O)NC(=O)COC(=O)c1ccccc1Oc1ccccc1`, the Potency result was “inactive”.

Consider `Cc1c(O)ccc(C(=O)CN2CCN(Cc3ccc4c(c3)OCO4)CC2)c1O`, for which the Potency was 14.1 µM (active). Consider `COc1ccc(-n2c(=O)/c(=C\c3cccs3)s/c2=C(/C#N)C(=O)N2CCN(C)CC2)cc1`, for which the Potency result is “inactive”. With `COc1cc(CNC(=O)CCn2nc(C)c3c(C)n(-c4ccccc4)nc3c2=O)cc(OC)c1OC`, the Potency was 12.6 µM (active). With `CCOC(=O)c1c(NC(=O)c2c(-c3ccccc3)noc2C)sc(C)c1-c1ccccc1`, the Potency was 6.31 µM (active).

`O=C(NC1CCCC1)C(c1ccncc1)N(Cc1ccco1)C(=O)c1ccc(-c2ccccc2)[nH]1` (stereo not drawn): the Potency was 11.2 µM (active). Turning to `CC(C)OCCCNc1ncnc2c1[nH]c1ccc(F)cc12`, the Potency was 4.47 µM (active).

As to `Nc1nc(N)nc(-c2cc([N+](=O)[O-])ccc2O)n1`, the Potency result was “inactive”. The result for `COc1ccc(NC(=O)c2ccc(CN3CCN(c4ccccc4)CC3)cc2)cc1OC` reads 10 µM (active).
